According to PubChem BioAssay (NCATS):
Results filed as inconclusive are left out. Active and inactive are the calls of the source. Unless noted, the call rests on the fitted dose curve; in most records, active means well fitted curve in the direction sought with a large enough effect; inconclusive means small, poorly fitted or top-dose-only effect, or another doubt; inactive means no such curve, though single readings can be large; an effect the other way counts as inactive or inconclusive.

Columns and labels:
[1] = Cell Viability - LYMP2-019 (AID 973);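 further: 0% = DMSO alone and full effect = 92 µM tetraoctylammonium bromide; nearly all actives have a fitted effect of over 55% in size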
In short: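 AC50 values come from Hill-equation modelling of qHTS concentration-response curves, where viability is measured as luciferase-based ATP luminescence in the lymphoblastoid line after 24 hr compound exposure in complete culture medium.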

[2] = Cell Viability - LYMP2-023 (AID 975);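 further: cellular ATP measured by luciferase luminescence as viability proxy; series mostly up to about 92 µM; plate controls were DMSO only for no effect and 92 µM tetraoctylammonium bromide control for full effect; nearly all actives have a fitted effect of over 55% in size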
In short: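 In this qHTS, ATP-based luciferase luminescence (CellTiter-Glo) is quantified in human lymphoblastoid cells after 24 hr compound treatment at 37 C; tetraoctylammonium bromide serves as positive control. Concentration-response curves are Hill-fitted to give AC50.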

[3] = Cell Viability - LYMP2-025 (AID 976);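 further: series mostly up to about 92 µM; plate controls were DMSO only for no effect and tetraoctylammonium bromide control for full effect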
In short: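 Luminescent ATP readout after 24 hr treatment of a human lymphoblastoid line (LYMP2-025, 2500 cells/well, 37 C). Reagent developed 30 min at room temperature; AC50 fitted with the Hill equation.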

[4] = Cell Viability - LYMP2-002 (AID 977);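 further: series mostly up to about 92 µM; compound exposure lasted 24 h at 37 °C; plate controls were DMSO only for no effect and 92 µM tetraoctylammonium bromide for full effect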
In short: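 Human lymphoblastoid cells, 2500/well, complete medium; 5 h 37 C settle; compound 24 h 37 C; CellTiter-Glo, 30 min RT; luminescence. Decrease in ATP = cytotoxicity; AC50 via Hill equation.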

[5] = Cell Viability - LYMP2-007 (AID 979);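 further: cells exposed to compound for 24 h before reading; 0% = DMSO only and the negative end = 92 µM tetraoctylammonium bromide; nearly all actives have a fitted effect of over 60% in size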
In short: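 Measured via luciferase-based ATP quantitation: lymphoblastoid cells, 24 hr compound exposure at 37 C, AC50 from Hill fits.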

[6] = Cell Viability - LYMP2-008 (AID 980); further: on the % scale 0 is the no-effect control and ±100 the full control effect; nearly all actives have a fitted effect of over 60% in size
In short: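 Measured: ATP-dependent luminescence, proportional to viable cell number, in human lymphoblastoid cells treated 24 hr with compound in complete culture medium. Values are AC50s from Hill-equation modelling of qHTS titrations.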

[7] = Cell Viability - LYMP2-010 (AID 981); further: on the % scale 0 is the no-effect control and ±100 the full control effect; nearly all actives have a fitted effect of over 55% in size
In short: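 This 24 hr viability screen uses LYMP2-010 lymphoblastoid cells, quantifies ATP via luciferase luminescence, and derives AC50 from Hill fits of qHTS concentration-response data.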

[8] = Cell Viability - LYMP2-012 (AID 982);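 further: cellular ATP by luciferase luminescence where a drop means cytotoxicity; cells exposed to compound for one day before reading; 0% = DMSO only and full loss = 92 µM tetraoctylammonium bromide; nearly all actives have a fitted effect of over 55% in size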
[9] = Cell Viability - LYMP2-014 (AID 983);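 further: series mostly up to about 92 µM; plate controls were DMSO only for no effect and 92 µM tetraoctylammonium bromide for full effect; nearly all actives have a fitted effect of over 50% in size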
In short: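 Quantitative HTS in lymphoblastoid cells: 24 hr compound exposure, then CellTiter-Glo ATP luminescence. Positive control was tetraoctylammonium bromide, 6.4pM to 92 uM.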

[10] = Cell Viability - LYMP2-016 (AID 984)
In short: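 Acute toxicity in a Coriell human lymphoblastoid line is scored as loss of intracellular ATP over 24 h of treatment in complete medium. CellTiter-Glo signal is fitted across concentrations with the Hill equation to give AC50.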

[11] = Cell Viability - LYMP2-018 (AID 985);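 further: plate controls were DMSO only for no effect and tetraoctylammonium bromide at 92 µM for full effect; nearly all actives have a fitted effect of over 50% in size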
In short: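 In this qHTS viability assay, cells are treated for 24 hr and cellular ATP is quantified by luciferase-based luminescence, with tetraoctylammonium bromide as positive control.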

[12] = Cell Viability - LYMP2-022 (AID 987)
In short: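 In this qHTS cytotoxicity screen, compound titrations were incubated 24 hr at 37 C with human lymphoblastoid cells in complete medium. Luciferase-based ATP luminescence provided the viability signal.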

[13] = Cell Viability - LYMP2-024 (AID 988);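 further: plate controls were DMSO only for no effect and 92 µM tetraoctylammonium bromide for full effect; nearly all actives have a fitted effect of over 60% in size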
In short: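 Cells at 2500 per well received compound for 24 hr after a 5 hr settling period. Viability was scored by CellTiter-Glo luminescence, with AC50 from Hill fits.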

[14] = Cell Viability - LYMP2-026 (AID 989); further: on the % scale 0 is the no-effect control and ±100 the full control effect; nearly all actives have a fitted effect of over 50% in size
In short: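 Acute toxicity screen in complete culture medium, with 24 hr compound exposure at 37 C. Viability read as cellular ATP via luciferase reaction, with tetraoctylammonium bromide (6.4pM to 92 uM) as positive control.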

[15] = Cell Viability - LYMP1-002 - Assay at 24 hr (AID 993); further: on the % scale 0 is the no-effect control and ±100 the full control effect
In short: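 Viability was judged from intracellular ATP using a luciferase read-out, following a 24-hour compound incubation at 37 C of lymphoblastoid cells seeded at 2500 per well. Concentration-response data were fitted to the Hill equation for AC50.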

[16] = Cell Viability - LYMP1-002 - Assay at 40 hr (AID 994);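 further: 0% = DMSO only and full inhibition = 92 µM tetraoctylammonium bromide; nearly all actives have a fitted effect of over 60% in size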
In short: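 Concentration-dependent ATP loss after 40 hr treatment at 37 C defined toxicity; AC50 values were obtained by fitting the standard Hill equation.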

[17] = qHTS Assay for Identification of Small Molecule Inducers of Hypoxia Response (AID 2120; active means well fitted curve in the direction sought with a large enough effect in the signal ratio, with a control signal flat, not every such curve was filed as active; the % refers to the signal ratio; further: 0% is about no effect)
In short: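 HRE-bla ME-180, 2500 cells/well, 0.5% dialyzed FBS medium; cpd titration, 17 h 37 degrees C; CCF4 2.5 h RT; Ex 405, Em 460/530 ratio -> %Activity, AC50.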

[18] = target: Peroxisome proliferator-activated receptor delta (Homo sapiens) (UniProt Q03181); assay: qHTS assay for small molecule agonists of peroxisome proliferator-activated receptor delta signaling (AID 588534; calls by dose curve;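 further: 0% = DMSO basal wells and 100% = positive control agonist at 10 µM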)
In short: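 EC50 and efficacy values derive from Hill fits of a concentration series in a beta-lactamase reporter cell assay. Exposure is 18 hrs at 37 C, with CCF4 fluorescence as the readout.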

[19] = qHTS assay for small molecule antagonists of peroxisome proliferator-activated receptor delta signaling (AID 588535; active means well fitted inhibition curve with a large enough effect in the signal ratio, with a control signal flat, not every such curve was filed as active; the % refers to the signal ratio); conditions: HEK293T PPARd-UAS-bla, beta-lactamase FRET ratio, 18 h; 460 nm channel
In short: (§1)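 Beta-lactamase reporter read-out (405 nm excitation, 460/530 nm emission) after CCF4 loading for 2 hrs at RT. HEK293T PPAR-delta-UAS-bla cells, 2% charcoal/dextran FBS, compounds for 18 hrs at 37 C. Hill fit gave IC50 and efficacy.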

[20] = target: Peroxisome proliferator-activated receptor delta (Homo sapiens) (UniProt Q03181); assay: as above
In short: as §1

[21] = target: Vitamin D3 receptor (Homo sapiens) (UniProt P11473); assay: qHTS assay for small molecule antagonists of vitamin D receptor signaling (AID 588541; calls by dose curve;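 further: receptor activated by calcitriol during compound treatment; series mostly up to about 77 µM; on the % scale 0 is the no-effect control and ±100 the full control effect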)
In short: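 VDR-UAS-bla HEK293T cells in 2% charcoal-stripped FBS were stimulated with 1-alpha,25-dihydroxyvitamin D3 (3 nM final) plus compound for 16 h at 37 C. The beta-lactamase CCF4 readout was normalized to 50 nM agonist and DMSO, and Hill fits gave IC50.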

[22] = target: Vitamin D3 receptor (Homo sapiens) (UniProt P11473); assay: qHTS assay for small molecule agonists of vitamin D receptor signaling (AID 588543; calls by dose curve;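 further: 0% = DMSO basal and 100% = reference agonist control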)
In short: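 qHTS in agonist mode: compound titrations stimulate a VDR-driven β-lactamase reporter in HEK293T cells over 16 h at 37 °C. Response normalized to 50 nM 1α,25-dihydroxyvitamin D3 = 100%, DMSO = 0%; Hill fitting gives EC50 and maximal response.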

[23] = qHTS assay for small molecule agonists of retinoid X receptor alpha signaling (AID 588544; calls by dose curve); conditions: HEK293T RXRa-UAS-bla, beta-lactamase reporter, 18 h; 530 nm emission
[24] = target: Retinoic acid receptor RXR-alpha (Homo sapiens) (UniProt P19793); assay: as above
[25] = target: Thyroid hormone receptor beta (Homo sapiens) (UniProt P10828); assay: qHTS assay for small molecule agonists of thyroid hormone receptor beta signaling (AID 588545; calls by dose curve;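 further: 0% = DMSO only and 100% = 10 nM T3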)
In short: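 Stimulation of a TR-driven beta-lactamase reporter was quantified in GripTite HEK 293 cells. Compound series ran for 18 hrs; curves were normalized to T3 and DMSO controls and fitted to yield EC50.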

[26] = qHTS assay for small molecule antagonists of retinoid X receptor alpha signaling (AID 588546; active means well fitted inhibition curve with a large enough effect in the signal ratio, with a control signal flat, not every such curve was filed as active; the % refers to the signal ratio;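 further: cells stimulated with 9-cis-retinoic acid as agonist; on the % scale 0 is the no-effect control and ±100 the full control effect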); conditions: HEK293T RXRa-UAS-bla, beta-lactamase ratio, antagonist mode; measured here: W530 green channel, cytotoxicity proxy
In short: (§2)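 Beta-lactamase reporter inhibition, read as CCF4 fluorescence ratio (ex 405, em 460/530 nm) after 2 h at RT. HEK293T UAS-bla cells, 2500/well, were stimulated with 9-cis-RA at 500 or 100 nM final alongside test compound for 18 h at 37 C.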

[27] = target: Retinoic acid receptor RXR-alpha (Homo sapiens) (UniProt P19793); assay: as above; conditions: HEK293T RXRa-UAS-bla, beta-lactamase ratio, antagonist mode
In short: as §2

[28] = target: Thyroid hormone receptor beta (Homo sapiens) (UniProt P10828); assay: qHTS assay for small molecule antagonists of thyroid hormone receptor beta signaling (AID 588547; active means well fitted inhibition curve with a large enough effect in the signal ratio, with a control signal flat, not every such curve was filed as active; the % refers to the signal ratio;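 further: cells stimulated with 0.4 nM T3 agonist during compound exposure; series mostly up to about 77 µM; on the % scale 0 is the no-effect control and ±100 the full control effect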); conditions: TR-UAS-bla HEK293, beta-lactamase ratio, antagonist mode, 18 h
In short: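 TR-UAS-bla GripTite HEK293 cells in 2% charcoal/dextran FBS medium; compounds 0.59 nM to 92 uM with T3 at 0.4nM final, 18 h at 37 C. Beta-lactamase read by CCF4 fluorescence (460/530 nm); Hill fits gave IC50 and efficacy.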

[29] = target: Voltage-gated inwardly rectifying potassium channel KCNH2 (Homo sapiens) (UniProt Q12809); assay: qHTS Assay for Small Molecule Inhibitors of the Human hERG Channel Activity (AID 588834);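 further: U2OS cells transduced with hERG by BacMam; top concentration of the series differs between compounds; on the % scale 0 is the no-effect control and ±100 the full control effect; lower thallium flux fluorescence means stronger hERG block; nearly all actives have a fitted effect of over 50% in size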
In short: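 Cells were infected with hERG-BacMam virus for 4 hrs at room temperature, grown overnight, then seeded at 2000/well. After dye loading and roughly 10 min compound treatment, thallium influx was triggered and fluorescence recorded.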

[30] = qHTS assay for small molecule agonists of the antioxidant response element (ARE) signaling pathway (AID 651741; active means well fitted activation curve with a large enough effect in the signal ratio; the % refers to the signal ratio; further: % of control where 0% means no effect)
In short: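 HepG2 ARE-bla reporter cells, 2,000/well; 5 h settle at 37 C/5% CO2; compound pin transfer (23 nL, DMSO); 16 h at 37 C; LiveBLAzer B/G FRET substrate, 2 h RT; fluorescence intensity read.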

[31] = qHTS assay for small molecule activators of the nuclear factor-kappa B (NF-kB) signaling pathway (AID 651749; active means well fitted activation curve with a large enough effect in the signal ratio; the % refers to the signal ratio; further: series mostly up to about 77 µM; % of control where 0% means no effect); conditions: NF-kB-bla ME-180 cells, beta-lactamase FRET ratio, 16 h; stronger effect = higher value
In short: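 NF-kB-bla ME-180 cells, 2,000/well; 23 nL compound or DMSO pinned; 16 hr, 37C/5% CO2; beta-lactamase FRET read-out.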

[32] = qHTS assay for small molecule disruptors of the mitochondrial membrane potential - 1 hr assay (AID 651754; calls by dose curve; further: on the % scale 0 is the no-effect control and ±100 the full control effect; nearly all actives have a fitted effect of over 35% in size)
In short: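 In this qHTS format, a 1 hr compound treatment of HepG2 cells precedes Mito-MPS staining, and membrane potential is judged from aggregate (red) against monomer (green) fluorescence intensity.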

[33] = qHTS assay for small molecule disruptors of the mitochondrial membrane potential - 5 hr assay (AID 651755; calls by dose curve; further: on the % scale 0 is the no-effect control and ±100 the full control effect; nearly all actives have a fitted effect of over 40% in size)
In short: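 Read-out: ratiometric Mito-MPS fluorescence, green monomer (ex 490/em 535) vs red mitochondrial aggregate (ex 540/em 590). HepG2 cells treated 5 hr at 37C before 30 min dye loading.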

[34] = target: Tumor necrosis factor (Homo sapiens) (UniProt P01375); assay: qHTS assay to identify small molecules that stimulate Tumor Necrosis Factor-alpha (TNF-alpha) secretion (AID 651757; active means well fitted curve in the direction sought with a large enough effect in the signal ratio; the % refers to the signal ratio; further: 0% is about no effect)
In short: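 Using 3000 THP-1 cells per well, compounds and controls were applied for 17 hrs at 37 C. Detection followed with two labeled anti-TNF-alpha antibodies (cryptate donor, XL665 acceptor) for 3 hr at room temperature, measured by TR-FRET.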

[35] = qHTS assay for environmental chemicals that activate the Aryl hydrocarbon Receptor (AhR) signaling pathway (AID 651777); conditions: 1A2-DRE human hepatoma cells, luciferase, 24 h; activation: stronger effect = higher value; further: % of control where 0% means no effect; nearly all actives have a fitted effect of over 15% in size
In short: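 Human hepatoma 1A2-DRE cells stably carrying a DRE/CYP1A2 promoter–luciferase reporter, 1,200 cells/well, exposed to compound 24 hr at 37 C. Luciferase read by One-Glo luminescence after 30 min at room temperature; increased signal marks AhR activation.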

[36] = target: Nuclear receptor ROR-gamma (Homo sapiens) (UniProt P51449); assay: qHTS assay for small molecule antagonists of the retinoid-related orphan receptor gamma (ROR-gamma) signaling pathway (AID 651802)
In short: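 Doxycycline-induced reporter activity in engineered CHO cells (TET-inducible ROR, RORE-LUC) was measured by luminescence after 16hr compound exposure at 37C.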

[37] = qHTS assay for small molecule agonists of the antioxidant response element (ARE) signaling pathway measured by Nrf2-dependant transcriptional activity (AID 720636; active means well fitted curve in the direction sought with a large enough effect in the repeat runs; an effect the other way counts as inactive or inconclusive; further: % of control where 0% means no effect)
In short: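 ARE-luc HepG2 cells carrying an Nrf2-responsive luciferase reporter, in medium with 1% dialyzed FBS, exposed to compound for 16 hr at 37 C, 5% CO2. Luminescence read 30 min after ONE-Glo addition.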

[38] = qHTS assay for small molecule antagonists of the retinoid-related orphan receptor gamma (ROR-gamma) signaling pathway - cell viability counter screen (AID 720652; active means well fitted curve in the direction sought with a large enough effect in the repeat runs; an effect the other way counts as inactive or inconclusive)
In short: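 ATP-based viability readout in the ROR-gamma reporter CHO cells after 16 hr compound exposure under doxycycline induction.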

[39] = qHTS assay for cell viability of HEK293 cells (AID 743288); conditions: ATP luminescence (CellTiter-Glo), 18 h, stronger effect = lower value
In short: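 Quantitative high-throughput screen: compounds were pinned onto parental HEK293 cells (2,000 per well) after a minimum 5 h settling at 37 C, incubated 18 h at 37 C, and intracellular ATP measured by luciferase luminescence.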

[40] = qHTS assay for cell viability of the p53RE-bla HCT-116 cell line (AID 743292)
In short: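 CellSensor p53RE-bla HCT-116 cells (4,000/well) pre-incubated 5 h at 37 C, then exposed to compounds in DMSO for 16 h at 37 C. Viability read as ATP content by CellTiter-Glo luminescence after 30 min at room temperature.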

[41] = target: Nuclear receptor subfamily 1 group I member 2 (Rattus norvegicus) (UniProt Q9R1A7); assay: qHTS assay for small molecule activators of the rat pregnane X receptor (rPXR) signaling pathway (AID 651751; call rule not given here); conditions: rPXR reporter cells, luciferase (One-Glo), 24 h
[42] = qHTS assay for small molecule activators of the human pregnane X receptor (PXR) signaling pathway (AID 720659; call rule not given here)

Chain of Peroxisome proliferator-activated receptor delta (Homo sapiens) (Q03181 whole entry, looked up): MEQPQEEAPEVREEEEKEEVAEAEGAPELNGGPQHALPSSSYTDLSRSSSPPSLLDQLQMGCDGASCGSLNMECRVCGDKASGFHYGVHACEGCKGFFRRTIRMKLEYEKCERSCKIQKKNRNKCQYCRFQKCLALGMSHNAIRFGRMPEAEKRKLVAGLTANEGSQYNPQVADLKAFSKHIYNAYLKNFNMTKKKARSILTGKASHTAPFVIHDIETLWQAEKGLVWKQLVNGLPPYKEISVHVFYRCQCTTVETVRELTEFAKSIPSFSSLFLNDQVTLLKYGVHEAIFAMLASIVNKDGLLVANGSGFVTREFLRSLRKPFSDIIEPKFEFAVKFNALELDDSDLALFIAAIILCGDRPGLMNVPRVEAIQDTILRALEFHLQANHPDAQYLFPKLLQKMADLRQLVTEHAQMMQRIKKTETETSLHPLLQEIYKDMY
Chain of Vitamin D3 receptor (Homo sapiens) (P11473 whole entry, looked up): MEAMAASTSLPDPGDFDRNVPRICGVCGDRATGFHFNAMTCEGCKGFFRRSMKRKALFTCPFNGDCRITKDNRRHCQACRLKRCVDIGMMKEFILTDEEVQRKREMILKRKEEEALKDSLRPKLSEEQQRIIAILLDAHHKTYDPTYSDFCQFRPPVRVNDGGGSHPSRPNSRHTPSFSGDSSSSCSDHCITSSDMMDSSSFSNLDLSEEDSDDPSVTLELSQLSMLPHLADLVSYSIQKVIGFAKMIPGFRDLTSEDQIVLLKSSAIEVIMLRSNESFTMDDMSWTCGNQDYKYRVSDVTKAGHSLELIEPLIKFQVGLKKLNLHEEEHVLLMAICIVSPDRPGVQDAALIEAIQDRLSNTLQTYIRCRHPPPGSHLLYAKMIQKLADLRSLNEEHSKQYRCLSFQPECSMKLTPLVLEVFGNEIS
Chain of Thyroid hormone receptor beta (Homo sapiens) (P10828 whole entry, looked up): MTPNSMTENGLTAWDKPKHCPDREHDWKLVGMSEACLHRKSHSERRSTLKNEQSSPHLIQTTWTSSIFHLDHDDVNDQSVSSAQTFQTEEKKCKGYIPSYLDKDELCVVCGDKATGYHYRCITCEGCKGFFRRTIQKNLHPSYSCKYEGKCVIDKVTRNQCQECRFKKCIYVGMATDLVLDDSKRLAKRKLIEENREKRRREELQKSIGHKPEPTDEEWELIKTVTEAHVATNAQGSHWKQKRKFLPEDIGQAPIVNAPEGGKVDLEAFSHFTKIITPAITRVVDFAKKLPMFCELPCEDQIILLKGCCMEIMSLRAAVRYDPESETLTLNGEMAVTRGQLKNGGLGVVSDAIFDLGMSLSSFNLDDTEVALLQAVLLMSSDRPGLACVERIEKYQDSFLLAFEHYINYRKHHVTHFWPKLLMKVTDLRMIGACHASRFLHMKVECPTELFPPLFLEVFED
Chain of Retinoic acid receptor RXR-alpha (Homo sapiens) (P19793 whole entry, looked up): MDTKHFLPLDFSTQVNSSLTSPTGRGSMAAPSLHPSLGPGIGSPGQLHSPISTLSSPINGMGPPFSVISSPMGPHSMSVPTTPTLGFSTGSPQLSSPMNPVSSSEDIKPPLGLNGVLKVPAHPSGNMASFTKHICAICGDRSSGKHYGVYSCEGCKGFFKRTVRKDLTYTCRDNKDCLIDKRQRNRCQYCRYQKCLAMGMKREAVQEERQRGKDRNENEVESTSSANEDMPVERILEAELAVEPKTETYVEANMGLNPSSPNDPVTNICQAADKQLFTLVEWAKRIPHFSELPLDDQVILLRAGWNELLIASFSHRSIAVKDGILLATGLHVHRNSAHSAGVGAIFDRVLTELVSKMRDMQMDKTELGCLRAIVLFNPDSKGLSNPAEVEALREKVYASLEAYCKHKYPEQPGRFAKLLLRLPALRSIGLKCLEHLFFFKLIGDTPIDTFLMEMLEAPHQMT
Chain of Tumor necrosis factor (Homo sapiens) (P01375 whole entry, looked up): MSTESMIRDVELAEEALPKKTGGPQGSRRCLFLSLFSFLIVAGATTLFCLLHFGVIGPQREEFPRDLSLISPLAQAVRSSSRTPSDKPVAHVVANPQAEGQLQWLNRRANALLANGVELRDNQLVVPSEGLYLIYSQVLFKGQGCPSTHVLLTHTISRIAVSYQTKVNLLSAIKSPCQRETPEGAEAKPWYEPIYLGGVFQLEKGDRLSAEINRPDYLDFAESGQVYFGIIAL
Chain of Voltage-gated inwardly rectifying potassium channel KCNH2 (Homo sapiens) (Q12809 whole entry, looked up): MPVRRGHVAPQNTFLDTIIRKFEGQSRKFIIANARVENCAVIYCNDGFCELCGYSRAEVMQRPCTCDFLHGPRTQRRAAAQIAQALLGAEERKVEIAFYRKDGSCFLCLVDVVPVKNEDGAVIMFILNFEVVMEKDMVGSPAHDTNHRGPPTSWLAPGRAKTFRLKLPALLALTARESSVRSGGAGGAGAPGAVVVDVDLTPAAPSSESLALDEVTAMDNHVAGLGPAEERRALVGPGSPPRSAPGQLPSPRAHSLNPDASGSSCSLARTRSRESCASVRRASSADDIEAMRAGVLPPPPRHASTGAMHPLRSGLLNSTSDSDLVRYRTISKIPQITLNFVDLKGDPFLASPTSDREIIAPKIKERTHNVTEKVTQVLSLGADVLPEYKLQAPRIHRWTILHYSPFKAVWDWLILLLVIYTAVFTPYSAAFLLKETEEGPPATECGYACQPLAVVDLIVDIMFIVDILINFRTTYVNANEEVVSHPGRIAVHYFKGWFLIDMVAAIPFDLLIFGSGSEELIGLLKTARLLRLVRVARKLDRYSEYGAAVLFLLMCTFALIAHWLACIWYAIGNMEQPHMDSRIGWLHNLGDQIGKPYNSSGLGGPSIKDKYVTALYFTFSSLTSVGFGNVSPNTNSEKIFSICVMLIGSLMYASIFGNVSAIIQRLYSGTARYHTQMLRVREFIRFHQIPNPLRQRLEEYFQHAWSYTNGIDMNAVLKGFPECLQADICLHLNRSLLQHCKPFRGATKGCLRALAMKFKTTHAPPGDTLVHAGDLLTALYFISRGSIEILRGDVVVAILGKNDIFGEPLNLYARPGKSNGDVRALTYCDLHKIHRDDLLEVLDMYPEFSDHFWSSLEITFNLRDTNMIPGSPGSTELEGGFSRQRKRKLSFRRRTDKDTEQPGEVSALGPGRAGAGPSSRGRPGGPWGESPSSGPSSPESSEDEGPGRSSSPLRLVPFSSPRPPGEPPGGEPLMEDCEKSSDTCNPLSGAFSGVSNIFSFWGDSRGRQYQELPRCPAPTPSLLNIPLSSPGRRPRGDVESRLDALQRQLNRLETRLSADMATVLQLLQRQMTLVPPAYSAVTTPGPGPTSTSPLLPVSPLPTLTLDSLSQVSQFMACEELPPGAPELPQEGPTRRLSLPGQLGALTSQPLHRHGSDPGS
Chain of Nuclear receptor subfamily 1 group I member 2 (Rattus norvegicus) (Q9R1A7 whole entry, looked up): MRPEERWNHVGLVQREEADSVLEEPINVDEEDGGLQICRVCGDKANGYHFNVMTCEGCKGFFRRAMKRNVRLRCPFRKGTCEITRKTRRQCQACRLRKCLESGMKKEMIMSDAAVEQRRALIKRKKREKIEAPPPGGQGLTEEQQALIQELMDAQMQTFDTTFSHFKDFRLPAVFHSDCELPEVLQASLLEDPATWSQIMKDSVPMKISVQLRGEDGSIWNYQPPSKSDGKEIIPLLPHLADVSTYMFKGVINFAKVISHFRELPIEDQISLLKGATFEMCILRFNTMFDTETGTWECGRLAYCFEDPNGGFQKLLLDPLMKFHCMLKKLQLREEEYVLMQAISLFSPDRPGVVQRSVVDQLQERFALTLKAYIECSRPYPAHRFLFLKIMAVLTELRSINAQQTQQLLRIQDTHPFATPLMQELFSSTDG
Chain of Nuclear receptor ROR-gamma (Homo sapiens) (P51449 whole entry, looked up): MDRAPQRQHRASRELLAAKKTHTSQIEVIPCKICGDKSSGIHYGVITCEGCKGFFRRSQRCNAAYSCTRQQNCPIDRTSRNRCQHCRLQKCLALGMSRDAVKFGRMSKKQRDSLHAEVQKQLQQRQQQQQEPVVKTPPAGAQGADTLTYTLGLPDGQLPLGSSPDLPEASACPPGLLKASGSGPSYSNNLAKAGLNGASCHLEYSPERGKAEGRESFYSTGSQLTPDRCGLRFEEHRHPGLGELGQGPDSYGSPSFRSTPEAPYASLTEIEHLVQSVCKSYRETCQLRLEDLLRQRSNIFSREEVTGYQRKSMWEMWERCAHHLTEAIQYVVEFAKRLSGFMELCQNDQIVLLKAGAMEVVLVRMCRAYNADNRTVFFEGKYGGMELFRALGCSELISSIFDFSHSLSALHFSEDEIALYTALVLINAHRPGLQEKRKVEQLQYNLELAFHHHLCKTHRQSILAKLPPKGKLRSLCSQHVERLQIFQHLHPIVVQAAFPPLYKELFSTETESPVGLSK

COC(C)(C)C
inactive: Potency [1] | Potency [2] | Potency [3] | Potency [4] | Potency [5] | Potency [6] | Potency [7] | Potency [8] | Potency [9] | Potency [10] | Potency [11] | Potency [12] | Potency [13] | Potency [14] | Potency [15] | Potency [16] | Potency [17] | outcome [18] | outcome [20] | outcome [21] | outcome [22] | outcome [24] | Potency [25] | max response [27] 6.43% | activity change % (negative = inhibition) [28] -17.3% | Potency [29] | Potency [30] | activation [31] 1.85% | Potency [32] | Potency [33] | outcome [34] | activation [35] -1.78% | Potency [36] | Potency [37] | Potency [38] | max response [39] -5.4% | Potency [40] | max response [41] 3.77% | outcome [42]
-16.9%: max response [19]
9.16%: max response [23]
-12.9%: max response [26]
